{"source": "PubChem BioAssay (Tox21)", "note": "A number with no mark means an inactive call. The call rests on the fitted dose curve. On the % scale 0 is the no-effect control and ±100 the full control effect."}
{"target": "Gonadotropin-releasing hormone receptor (Homo sapiens) (UniProt P30968)", "sequence (P30968 whole entry, looked up)": "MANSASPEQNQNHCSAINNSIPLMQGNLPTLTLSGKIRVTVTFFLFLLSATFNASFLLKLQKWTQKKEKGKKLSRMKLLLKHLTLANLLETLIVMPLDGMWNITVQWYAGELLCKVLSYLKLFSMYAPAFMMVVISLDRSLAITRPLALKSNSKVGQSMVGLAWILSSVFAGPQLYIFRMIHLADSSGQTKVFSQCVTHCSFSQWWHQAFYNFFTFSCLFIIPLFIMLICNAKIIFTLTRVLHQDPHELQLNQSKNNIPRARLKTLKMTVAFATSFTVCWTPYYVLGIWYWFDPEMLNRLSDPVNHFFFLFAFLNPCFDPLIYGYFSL", "assay": "Human gonadotropin-releasing hormone receptor (GnRHR) small molecule agonists, calcium flux assay in GnRHR-HEK293 cells (AID 1920063); further: nearly all actives have a fitted effect of over 35% in size", "details": "calcium flux fluorescence, agonist mode; series mostly up to 57.6 µM; activity change: at the top concentration", "text": "National Center for Advancing Translational Sciences [NCATS]\nDivision of Preclinical Innovation [DPI]\nU.S. Environmental Protection Agency [EPA]\nNational Institutes of Environmental Health Sciences [NIEHS]\nNational Toxicology Program [NTP]\nU.S. Food and Drug Administration [FDA]\nGonadotropin-releasing hormone receptor (GnRHR) is a G-protein-coupled receptor (GPCR) and acts (through phospholipase C) to increase intracellular inositol trisphosphate and then release intracellular calcium stores. Cell-based GnRHR-Hek293 calcium influx assay is using HEK293 cells that have been genetically engineered to express the human GnRHR, which activity can be measured by calcium signaling. A compound/drug can activate (agonist) GnRHR that can be monitored by levels of intracellular calcium.\nGnRHR-HEK293 cells developed by Codex Corp contain human GnRHR reporter gene, which was stably integrated into HEK 293 cells. The compound activation can be detected by fluorescence intensity via calcium flux assay. This cell line has been used to screen the Tox21 10K compound library to identify GnRHR agonists.\nGnRHR-Hek293 cells were dispensed at 1500cells/4uL/well in 1536-well black wall/clear bottom plates using a multidrop dispenser. After the assay plates were incubated at a 37 C/5% CO2 incubator for 18 hours, 4 uL of Calcium Dye Solution was added to each well. The plates were incubated at 37 C for 1 hour. For agonist mode, 23 nL of compounds dissolved in DMSO, positive controls or DMSO only was transferred to the assay plate by a pin tool station. The fluorescence intensity in the plates was measured using FDSS 7000EX kinetic plate reader with a filter set of Ex/Em=480/540 for 3 min at 1 sec intervals. Each test compound was measured at 15 concentrations and in triplicates."}
{"smiles": "CC12CCC(CC1=O)C2(C)C", "note": "(stereo not given)", "activity change": "-1.96%"}
{"smiles": "CCN(CC)c1ccc(C=O)cc1", "activity change": "-1.32%"}
{"smiles": "CCN(CC)C(C)CN1c2ccccc2Sc2ccccc21", "note": "(stereo not given)", "activity change": "-0.689% [at 26.4 µM, active compounds read high]"}
{"smiles": "COc1ccc2sc(C(=O)Nc3nnn[nH]3)c(OC(C)C)c2c1", "activity change": "-0.726%"}
{"smiles": "C=CCON/C(CCC)=C1\\C(=O)CC(C)(C)C(C(=O)OC)=C1O", "activity change": "-0.905%"}
{"smiles": "O=CNNC=O", "activity change": "1.4%"}
{"smiles": "CCCCCCCCC=O", "activity change": "-0.0435%"}
{"smiles": "CCCCCCCCOC(C)=O", "activity change": "0.423%"}
{"smiles": "C1=CCCC1", "activity change": "0.223%"}
{"smiles": "CCC(=O)Oc1ccc2c(c1)CC[C@@H]1[C@@H]2CC[C@@]2(C)[C@H]1C[C@@H](OC(=O)CC)[C@@H]2OC(=O)CC", "activity change": "0.811% [at 26.4 µM, active compounds read high]"}
{"smiles": "O=C(O)c1cc(-c2ccc(F)cc2F)ccc1O", "activity change": "0.405% [at 26.4 µM, active compounds read high]"}
{"smiles": "C/C=C/C=C/COC(=O)C(C)C", "activity change": "0.724%"}
{"smiles": "O=C1Nc2cc(Cl)ccc2Oc2ccccc21", "activity change": "5% [at 26.4 µM, active compounds read high]"}
{"smiles": "COc1ccccc1OC(=O)Oc1ccccc1OC", "activity change": "-1.28% [at 26.4 µM, active compounds read high]"}
{"smiles": "Cn1c(=O)c2c(ncn2CC(O)CO)n(C)c1=O", "note": "(stereo not given)", "activity change": "-0.589% [at 26.4 µM, active compounds read high]"}
{"smiles": "ONc1ccccc1", "activity change": "0.15%"}
{"smiles": "Clc1ccc2n[nH]nc2c1", "activity change": "-0.0627%"}
{"smiles": "CC(C)C[C@@H](N)C(=O)O", "activity change": "0.203% [at 11.8 µM, active compounds read high]"}
{"smiles": "N#C/C(=C1\\SCC(c2ccccc2Cl)S1)n1ccnc1", "note": "(stereo not given)", "activity change": "0.571% [at 26.4 µM, active compounds read high]"}
{"smiles": "c1ccc(C(O[C@H]2CCCN(CCc3ccc4c(c3)OCO4)C2)c2ccccc2)cc1", "activity change": "3.88% [at 26.4 µM, active compounds read high]"}
{"smiles": "O=C(/C=C/c1ccc(O)c(O)c1)O[C@@H]1C[C@](O)(C(=O)O)C[C@@H](O)[C@H]1O", "activity change": "0.0384%"}
{"smiles": "CC(=O)Nc1ccc(C)c(Cl)c1", "activity change": "-0.524%"}
{"smiles": "CC(CCc1ccc(O)cc1)NCCc1ccc(O)c(O)c1", "note": "(stereo not given)", "activity change": "7.75% [at 26.4 µM, active compounds read high]"}
{"smiles": "CN1CCC[C@@H]1Cc1c[nH]c2ccc(CCS(=O)(=O)c3ccccc3)cc12", "activity change": "1.14% [at 26.4 µM, active compounds read high]"}
{"smiles": "CCOC(=O)C(C)(C)C", "activity change": "2.86%"}
{"smiles": "COc1ccc(/C=C/S(=O)(=O)NC(=O)c2ccc(C)cc2Cl)cc1", "activity change": "-0.673%"}
{"smiles": "CN1C[C@H](C(=O)N[C@]2(C)O[C@@]3(O)[C@@H]4CCCN4C(=O)[C@H](Cc4ccccc4)N3C2=O)C[C@@H]2c3cccc4[nH]cc(c34)C[C@H]21", "activity change": "-0.504% [at 26.4 µM, active compounds read high]"}
{"smiles": "C=COCCCCO", "activity change": "2.39%"}
{"smiles": "CNC(=O)N(c1ccccc1)c1ccccc1", "activity change": "-0.111%"}
{"smiles": "CCn1cc(C(=O)O)c(=O)c2cc(F)c(N3CCNC(C)C3)c(F)c21", "note": "(stereo not given)", "activity change": "1.57% [at 26.4 µM, active compounds read high]"}
{"smiles": "O=CN1CCCCC1", "activity change": "-0.193%"}
{"smiles": "CC(=O)Oc1ccc(C(C)=O)cc1", "activity change": "-1.16%"}
{"smiles": "CCc1cccc(CC)c1N(COC)C(=O)CS(=O)(=O)O", "activity change": "-0.606%"}
{"smiles": "COC(=O)[C@H]1[C@H]2C[C@@H]3c4[nH]c5cc(OC)ccc5c4CCN3C[C@H]2C[C@@H](OC(=O)COc2ccc(OC)cc2)[C@@H]1OC", "activity change": "7.04% [at 26.4 µM, active compounds read high]"}
{"smiles": "CC(C)(c1ccc(Oc2ccc3c(c2)C(=O)OC3=O)cc1)c1ccc(Oc2ccc3c(c2)C(=O)OC3=O)cc1", "activity change": "-0.763%"}
{"smiles": "CC(CO)(CO)C(=O)O", "activity change": "0.978%"}
{"smiles": "NS(=O)(=O)c1cc2c(cc1C(F)(F)F)NCNS2(=O)=O", "activity change": "0.516% [at 26.4 µM, active compounds read high]"}
{"smiles": "Oc1cccc(O)c1O", "activity change": "0.12%"}
{"smiles": "CN1CC(=O)N/C1=N/C(=O)Nc1cccc(Cl)c1", "activity change": "1.26% [at 26.4 µM, active compounds read high]"}
{"smiles": "OCCN1CN(CCO)CN(CCO)C1", "activity change": "1.84%"}
